Screening results deposited in PubChem by several laboratories.
PP5 primary = blocks human protein phosphatase 5 activity. P53041. purified PP5c, OMFP substrate fluorescence. inhibition, % at 6.7 µM. 320,000 tested, 0.18% active;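 active = inhibition above the campaign's mean inhibition across all tested compounds plus 3 SD, cut at about 9.5% in these data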
NadD inh = NadD (S. aureus) enzyme inhibition. purified NadD enzyme, colorimetric absorbance read-out. inhibition, % at 20 µM. 360,000 tested, 0.78% active. AID 602399; in the data active = inhibition above about 26%
PP1 counter = PP1-alpha (human) inhibition in PP5 counter-screen. P62136. purified PP1alpha, OMFP fluorescence. inhibition, % at 6.7 µM. 320,000 tested, 0.9% active. AID 2235;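 active = inhibition above the mean inhibition of all tested compounds plus 3 SD, computed separately for each screening campaign, cut at about 15% in these data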
PREPL inhibitor = inhibitors of human prolyl oligopeptidase-like enzyme PREPL; recombinant PREPL, fluorescence polarization activity-based probe; inhibition, % at 5.96 µM; Q4J6C6; 320,000 tested, 0.68% active; AID 2751; in the data active = inhibition above about 43%
Target sequence (Q4J6C6 whole entry, looked up): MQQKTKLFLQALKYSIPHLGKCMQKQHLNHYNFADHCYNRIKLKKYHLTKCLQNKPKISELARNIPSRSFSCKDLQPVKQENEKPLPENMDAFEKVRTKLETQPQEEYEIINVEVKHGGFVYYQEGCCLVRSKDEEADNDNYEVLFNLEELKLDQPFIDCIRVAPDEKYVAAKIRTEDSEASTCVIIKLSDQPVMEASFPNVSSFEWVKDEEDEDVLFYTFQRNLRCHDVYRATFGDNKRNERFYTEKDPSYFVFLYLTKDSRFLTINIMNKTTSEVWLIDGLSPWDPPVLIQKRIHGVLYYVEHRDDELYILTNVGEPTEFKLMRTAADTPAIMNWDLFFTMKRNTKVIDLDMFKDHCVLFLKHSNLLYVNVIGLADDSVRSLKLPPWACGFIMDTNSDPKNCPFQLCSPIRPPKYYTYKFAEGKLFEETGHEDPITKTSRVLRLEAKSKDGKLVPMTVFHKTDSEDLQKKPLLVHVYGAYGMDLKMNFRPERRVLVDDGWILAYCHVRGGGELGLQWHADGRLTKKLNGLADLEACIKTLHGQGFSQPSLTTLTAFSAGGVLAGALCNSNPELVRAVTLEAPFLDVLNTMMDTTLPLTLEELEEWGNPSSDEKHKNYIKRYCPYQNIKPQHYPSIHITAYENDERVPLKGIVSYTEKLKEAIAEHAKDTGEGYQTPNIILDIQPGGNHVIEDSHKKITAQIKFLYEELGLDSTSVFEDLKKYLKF
Rpn11 inh = inhibitors of human proteasome Rpn11; human 26S proteasome, Ub4-pepOG fluorescence polarization; 20S core pre-blocked with epoxomicin; inhibition, % at 20 µM; 360,000 tested, 0.59% active;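 active = inhibition at 20 µM, scaled to each plate's controls, above about 33%, limit read from the data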
Numbers stand for hits; – = inactive; · = no result shown. A selection: hits, their analogues and other compounds. The true share with any hit is near 2.4%.

SMILES	PP5 primary	NadD inh	PP1 counter	PREPL inhibitor	Rpn11 inh
O=C(O)/C=C\C(=O)Nc1ccc(N2CCN(c3ccc(Cl)c(Cl)c3)CC2)cc1	–	–	–	44	–
c1ccc2cc(C3OCC4(CCCC4)CO3)ccc2c1	·	–	·	·	–
Nc1[nH]n2c(=O)cc(-c3ccccc3)nc2c1N=Nc1ccc(S(N)(=O)=O)cc1	–	–	16	–	–
CCOC(=O)c1ccc(NC(=O)CSc2nc(C)cc(=O)[nH]2)cc1	–	–	–	–	–
C=CC[C@@H]1C=C(C)C[C@H](C)C[C@H](OC)[C@H]2O[C@@](O)(C(=O)C(=O)N3CCCC[C@H]3C(=O)O[C@H](/C(C)=C/[C@@H]3CC[C@@H](O)[C@H](OC)C3)[C@H](C)[C@@H](O)CC1=O)[C@H](C)C[C@@H]2OC	–	·	–	55	·
O=C(Nc1ccccn1)c1ccc(Cl)s1	–	–	–	–	–
Cc1ccc(S(=O)(=O)NC(=O)c2ccc(-c3ccc(-c4ccccc4)cc3)o2)c(C)c1	–	·	16	–	·
COc1ccc(NC(=O)CN2C(=O)/C(=C3\SC(=S)N(CCC(=O)O)C3=O)c3ccccc32)cc1	–	51	–	–	–
O=C(Nc1cccc(Cl)c1Cl)C1CCCO1 (centres undefined)	–	–	–	–	–
COc1ccc(CCNC(=O)c2noc(C)c2[N+](=O)[O-])cc1OC	–	–	–	–	–
COc1cc(CN2C[C@@H](CO)O[C@@H](n3cnc4c(Nc5ccccc5)ncnc43)C2)cc(OC)c1OC	·	–	·	·	–
CCCCN1C(=O)/C(=C/C=C2\Oc3ccccc3N2CC)SC1=S	·	–	·	·	·
CN(Cc1nc(Cc2ccccc2F)no1)Cc1cccc2ncccc12	–	–	–	–	–
Cc1ccc(-c2nc(C(=O)NCCCN3CCOCC3)cc3c2[nH]c2ccccc23)cc1	–	–	15	–	–
COc1ccc(CN2C[C@H](Cc3ccccc3)[C@@H](CC(=O)Nc3ccccc3)C2=O)cc1	–	·	–	–	·
Cc1ccc(S(=O)(=O)N2[C@@H](c3ccccc3)C(C(=O)O)=CC[C@H]2c2ccc(C(C)C)cc2)cc1	–	–	15	–	–
Cc1cccc(C)c1NC(=O)CN(C)C(=O)c1ccc(NS(=O)(=O)c2ccc3[nH]c(=O)[nH]c3c2)cc1	–	–	–	–	–
CCn1cc([N+](=O)[O-])c(C(=O)N2N=C(c3ccc4ccccc4c3)CC2c2cc(Br)ccc2O)n1 (centres undefined)	–	40	–	–	–
COc1ccc2c(c1)C(=NNc1ccc(C(=O)O)cc1)c1cc(OC)ccc1-2	–	–	16	–	–
COc1cccc(C2C(C(=O)c3cc4ccccc4o3)=C(O)C(=O)N2c2cc(C)on2)c1OC (centres undefined)	–	–	15	–	–
CCOc1cccc(/C=N/Nc2nc(N3CCCC3)nc(N3CCCC3)n2)c1O	–	–	–	50	–
CCOC(=O)C1CCCN(C2=NC(=O)/C(=C/c3ccc(OC)c(OC)c3)S2)C1 (centres undefined)	–	–	–	–	–
COc1cccc(C2=Nc3cccc4cccc(c34)N2)c1	–	–	17	–	–
COc1ccc(CCn2c(C)cc(C(=O)COC(=O)c3ccc(NC(=O)CC#N)cc3)c2C)cc1	–	40	–	–	·
CCc1ccc(-c2cc(C)no2)cc1S(=O)(=O)N1CCN(c2ccc(C(C)=O)cc2)CC1	–	–	15	–	–
SMILES	PP5 primary	NadD inh	PP1 counter	PREPL inhibitor	Rpn11 inh
COc1ccc(-n2c(SCC(=O)C(C)(C)C)nc3c(sc(=S)n3-c3ccccc3)c2=O)c(OC)c1	–	–	16	–	–
O=C(CSc1nc2nn(-c3ccccc3)c(=O)c-2c2n1CCCCC2)Nc1ccc(F)c(F)c1	·	39	·	–	–
O=C1CSC(=S)N1N=Cc1ccc2c(c1)OCO2	·	–	·	·	–
CCn1c(=O)c(C(=O)CN2c3ccccc3CC2C)c(N)n(Cc2ccccc2)c1=O (centres undefined)	–	–	16	–	–
CC(C)C[C@@H](CN1CCC[C@@H]1CN1C(=S)NC[C@@H]1Cc1ccc(O)cc1)N1C[C@H](Cc2ccc(O)cc2)N(CC2CCCCC2)C1=S	·	42	·	·	–
Cc1nc(N2CCC(C)CC2)c2c(C)c(C(=O)Nc3cccc(C(F)(F)F)c3)sc2n1	–	–	–	–	–
COc1ccc(/C=C/C(=O)c2c(O)cc(C)oc2=O)c(OC)c1	–	–	–	–	45
Cc1cccn2c(=O)c3cc(C(=O)NCc4cccnc4)c(=N)n(CC4CCCO4)c3nc12 (centres undefined)	–	–	–	–	–
COc1ccc(/C=C2\N=C(SC)SC2=O)cc1OC	–	–	–	–	–
CCN(CC)c1ccc(NC(=O)COC(=O)/C=C/c2nc3ccccc3s2)cc1	–	–	15	–	–
CN(C)CCNC(=O)c1cccc(-c2cnc3c(NC=O)cc(/C=C/c4ccccc4)cn23)c1	·	–	·	·	–
Cc1ccc(-c2cc(C(=O)NCc3ccco3)c3ccccc3n2)o1	–	–	15	–	–
CC1Cc2cc(/C(O)=C3/C(=O)C(=O)N(CCCn4ccnc4)C3c3ccncc3)ccc2O1 (centres undefined)	–	–	–	–	–
Cc1cc(C)c(CN2CCN(C(=O)Cn3cnc(C(=O)Nc4ccc(C)c(C)c4)n3)CC2)c(C)c1	·	–	·	·	–
Cc1[nH]n(-c2ccccc2)c(=O)c1C=Nc1cccc2cccnc12	–	–	16	–	–
CC(=O)Nc1ccc(NC(=S)NC(=O)/C=C/c2ccc(Cl)cc2)cc1	–	–	–	–	–
COCCCn1cc(CN(C)C2CN(Cc3cn(CCCOC)nn3)S(=O)(=O)C2)nn1 (centres undefined)	·	–	·	·	·
CC(C)CCOc1ccc(C(=O)NN2C(=O)NC3(CCCCC3)C2=O)cc1	–	–	–	–	–
CCCCN(C(=O)c1ccncc1)c1c(N)n(CCC)c(=O)[nH]c1=O	·	–	·	–	–
Cc1cn(-c2cc(NC(=O)c3ccc(C)c(NC(=O)c4cccc(-c5cn[nH]c(=O)c5)c4)c3)cc(C(F)(F)F)c2)cn1	–	–	–	–	107
O=C(O)c1ccc(N2C(=O)/C(=C/c3ccc(-c4ccc([N+](=O)[O-])cc4)o3)C=C2c2ccccc2)cc1	–	56	–	–	78
CC(NC(=O)CN(Cc1ccccc1)S(=O)(=O)c1ccccc1)c1cccnc1 (centres undefined)	–	–	–	–	–
CC(Oc1ccc(Cl)cc1Cl)C(=O)NC1=NN(c2ccccc2)C(=O)C1 (centres undefined)	–	–	17	–	–
COc1ccccc1C(=O)NC(=O)CSc1nc(C)cs1	–	–	–	–	–
O=C(Nc1ccc(S(=O)(=O)Nc2nccs2)cc1)c1nn(-c2ccccc2)ccc1=O	–	–	–	–	–
CN1CCc2c(sc(/N=C/c3cc(Cl)ccc3O)c2C#N)C1	–	–	–	–	–
COC(=O)c1ccc(C23CC4(C2)[C@H](CN(Cc2cccnc2)[C@@H]4c2ccccc2)C3c2ccc(C(F)(F)F)cc2)cc1 (some centres undefined)	–	·	–	–	·
